Consider 1 sequence from PMC7862700, “An all-to-all approach to the identification of sequence-specific readers for epigenetic DNA modifications on cytosine”.

Holding throughout (assay): DAPPL (digital affinity profiling via proximity ligation, sequencing); 10 mM Tris-HCl pH 7.5, 50 mM NaCl, 1 mM DTT, 4% glycerol, room temperature, 30 min; GST-TFs on glutathione beads, 16-mer random dsDNA library, 0.1% formaldehyde crosslink after washing; high values mean tight binding
One test addresses T1, FLI1 (Homo sapiens, UniProt Q01543 1-452).
T1 sequence: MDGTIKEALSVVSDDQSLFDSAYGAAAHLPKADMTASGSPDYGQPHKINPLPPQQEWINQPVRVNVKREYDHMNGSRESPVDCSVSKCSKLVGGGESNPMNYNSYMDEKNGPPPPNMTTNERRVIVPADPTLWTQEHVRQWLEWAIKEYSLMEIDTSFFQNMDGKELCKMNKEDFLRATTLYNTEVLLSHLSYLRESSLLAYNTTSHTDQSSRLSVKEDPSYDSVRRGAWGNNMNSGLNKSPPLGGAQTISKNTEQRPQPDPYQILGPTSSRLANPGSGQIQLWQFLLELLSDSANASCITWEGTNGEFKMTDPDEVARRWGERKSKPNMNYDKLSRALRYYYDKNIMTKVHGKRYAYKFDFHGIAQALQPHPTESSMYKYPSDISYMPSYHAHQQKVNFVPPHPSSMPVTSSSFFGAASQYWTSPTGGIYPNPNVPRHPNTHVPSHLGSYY
The note with it: protein: recombinant; tags: N-terminal GST; dsDNA, one strand shown. The procedure, abridged: (§1)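 Yeast served to express human transcription factors as GST fusions, which were then captured on glutathione beads and labelled with DNA barcodes. Pooled with a tag-only sample, they were incubated with 200 nmole of a 16-mer random double-stranded DNA library for 30 min at room temperature in Tris/NaCl/DTT/glycerol buffer, washed, crosslinked with 0.1% formaldehyde, ligated by proximity, amplified by PCR and sequenced. Dividing each hexamer's read frequency for a factor by its frequency for the tag-only sample gives the binding signal.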

The next test has as its target T2, ELK1 (Homo sapiens, UniProt P19419 1-428).
T2 sequence: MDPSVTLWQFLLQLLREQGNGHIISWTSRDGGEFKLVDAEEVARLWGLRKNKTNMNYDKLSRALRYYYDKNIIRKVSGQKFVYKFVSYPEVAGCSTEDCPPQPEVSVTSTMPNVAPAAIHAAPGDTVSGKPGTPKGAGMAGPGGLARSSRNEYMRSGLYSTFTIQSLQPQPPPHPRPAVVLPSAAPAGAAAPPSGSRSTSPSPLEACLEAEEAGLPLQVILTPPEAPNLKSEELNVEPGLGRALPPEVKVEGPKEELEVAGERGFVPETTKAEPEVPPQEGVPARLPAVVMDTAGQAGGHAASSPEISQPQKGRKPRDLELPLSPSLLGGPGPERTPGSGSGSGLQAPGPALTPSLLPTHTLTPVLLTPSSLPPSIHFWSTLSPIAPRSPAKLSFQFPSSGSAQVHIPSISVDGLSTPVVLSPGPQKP
The note with it: protein: recombinant; tags: N-terminal GST; dsDNA, one strand shown. The procedure, abridged: as §1

A further test deals with T3, GABPA (Homo sapiens, UniProt Q06546 1-454).
T3 sequence: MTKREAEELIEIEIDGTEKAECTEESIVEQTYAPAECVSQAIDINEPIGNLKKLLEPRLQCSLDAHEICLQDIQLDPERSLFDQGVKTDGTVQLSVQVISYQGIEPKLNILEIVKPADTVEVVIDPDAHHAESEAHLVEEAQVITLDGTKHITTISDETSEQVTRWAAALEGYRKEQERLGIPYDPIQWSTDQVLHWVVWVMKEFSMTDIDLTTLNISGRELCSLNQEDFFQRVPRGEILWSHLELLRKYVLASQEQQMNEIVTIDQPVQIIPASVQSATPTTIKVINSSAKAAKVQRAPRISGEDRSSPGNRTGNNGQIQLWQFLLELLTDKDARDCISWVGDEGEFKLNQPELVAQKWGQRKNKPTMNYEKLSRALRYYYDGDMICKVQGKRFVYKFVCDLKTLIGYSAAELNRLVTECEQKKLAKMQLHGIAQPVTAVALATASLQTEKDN
The settings on record: protein: recombinant; tags: N-terminal GST; dsDNA, one strand shown. The procedure, abridged:
as §1

The target in a further test is T4, ERG (Homo sapiens, UniProt P11308 1-479).
T4 sequence: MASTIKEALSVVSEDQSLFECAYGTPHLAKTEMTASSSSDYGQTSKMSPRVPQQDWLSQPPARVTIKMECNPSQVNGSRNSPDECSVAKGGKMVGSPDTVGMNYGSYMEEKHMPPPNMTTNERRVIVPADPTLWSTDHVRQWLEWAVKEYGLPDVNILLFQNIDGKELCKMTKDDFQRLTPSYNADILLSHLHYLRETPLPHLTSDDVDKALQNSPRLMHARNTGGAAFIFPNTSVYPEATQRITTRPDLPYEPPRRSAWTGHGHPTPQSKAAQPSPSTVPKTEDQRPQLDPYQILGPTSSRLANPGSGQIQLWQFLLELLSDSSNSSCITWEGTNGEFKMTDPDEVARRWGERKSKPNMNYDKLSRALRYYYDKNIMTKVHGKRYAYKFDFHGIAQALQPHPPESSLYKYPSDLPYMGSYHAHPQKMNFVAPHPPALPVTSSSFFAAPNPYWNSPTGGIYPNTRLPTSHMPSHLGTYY
The settings on record: protein: recombinant; tags: N-terminal GST; dsDNA, one strand shown. An outline of the steps: as §1

A further test concerns the target ELF1 (Homo sapiens, UniProt P32519 1-619). The note with it: protein: recombinant; tags: N-terminal GST; dsDNA, one strand shown. An outline of the steps: as §1
The target in a further test is T5, EHF (Homo sapiens, UniProt Q9NZC4 1-300).
T5 sequence: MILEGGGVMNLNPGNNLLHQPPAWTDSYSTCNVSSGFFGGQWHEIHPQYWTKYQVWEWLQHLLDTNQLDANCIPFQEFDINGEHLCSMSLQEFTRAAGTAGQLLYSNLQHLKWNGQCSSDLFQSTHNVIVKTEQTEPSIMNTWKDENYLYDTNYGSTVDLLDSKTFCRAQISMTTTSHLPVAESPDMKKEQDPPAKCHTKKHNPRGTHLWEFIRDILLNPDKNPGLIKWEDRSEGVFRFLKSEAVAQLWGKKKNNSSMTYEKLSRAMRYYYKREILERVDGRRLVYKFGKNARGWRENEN
The settings on record: protein: recombinant; tags: N-terminal GST; dsDNA, one strand shown. An outline of the steps: as §1

The next test has as its target SPI1 (Homo sapiens, UniProt P17947 1-270). The settings on record: protein: recombinant; tags: N-terminal GST; dsDNA, one strand shown. The procedure, abridged: as §1
The target in the next test is SPIB (Homo sapiens, UniProt Q01892 1-262). The settings on record: protein: recombinant; tags: N-terminal GST; dsDNA, one strand shown. An outline of the steps:
as §1

The target in a further test is T6, ELK3 (Homo sapiens, UniProt P41970 1-407).
T6 sequence: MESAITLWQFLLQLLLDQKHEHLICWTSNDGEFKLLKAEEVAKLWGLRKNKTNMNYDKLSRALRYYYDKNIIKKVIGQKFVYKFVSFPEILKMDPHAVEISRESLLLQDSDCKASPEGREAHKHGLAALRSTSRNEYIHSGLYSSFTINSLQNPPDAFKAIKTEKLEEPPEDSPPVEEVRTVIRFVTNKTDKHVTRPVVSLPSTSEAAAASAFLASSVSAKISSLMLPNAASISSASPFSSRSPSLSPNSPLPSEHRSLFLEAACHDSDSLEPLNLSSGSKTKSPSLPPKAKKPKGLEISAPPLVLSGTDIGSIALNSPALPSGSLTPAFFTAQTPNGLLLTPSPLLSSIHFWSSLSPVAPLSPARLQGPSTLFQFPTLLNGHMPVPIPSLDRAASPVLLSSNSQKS
The settings on record: protein: recombinant; tags: N-terminal GST; dsDNA, one strand shown. An outline of the steps: as §1

Another test addresses T7, FEV (Homo sapiens, UniProt Q99581 1-238).
T7 sequence: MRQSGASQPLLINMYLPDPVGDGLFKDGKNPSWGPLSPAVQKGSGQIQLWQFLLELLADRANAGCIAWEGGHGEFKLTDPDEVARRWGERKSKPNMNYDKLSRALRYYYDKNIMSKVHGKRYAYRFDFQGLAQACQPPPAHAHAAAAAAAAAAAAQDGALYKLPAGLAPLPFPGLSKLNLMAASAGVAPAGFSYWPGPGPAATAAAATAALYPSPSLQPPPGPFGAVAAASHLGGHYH
The note with it: protein: recombinant; tags: N-terminal GST; dsDNA, one strand shown. An outline of the steps: as §1

In the next test the target is ETV5 (Homo sapiens, UniProt P41161 1-510). The note with it: protein: recombinant; tags: N-terminal GST; dsDNA, one strand shown. The procedure, abridged: as §1
The target of another test is HSF1 (Homo sapiens, UniProt Q00613 1-529). The settings on record: protein: recombinant; tags: N-terminal GST; chain copies: 3; dsDNA, one strand shown. An outline of the steps:
as §1

A further test has as its target T8, SPIC (Homo sapiens, UniProt Q8N5J4 1-248).
T8 sequence: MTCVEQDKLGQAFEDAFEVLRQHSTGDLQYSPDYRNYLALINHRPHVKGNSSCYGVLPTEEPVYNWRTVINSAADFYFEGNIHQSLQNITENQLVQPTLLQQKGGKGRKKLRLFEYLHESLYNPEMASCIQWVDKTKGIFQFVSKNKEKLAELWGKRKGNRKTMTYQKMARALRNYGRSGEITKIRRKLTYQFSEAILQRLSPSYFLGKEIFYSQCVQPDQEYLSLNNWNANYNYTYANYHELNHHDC
The note with it: protein: recombinant; tags: N-terminal GST; dsDNA, one strand shown. An outline of the steps: as §1

The target of another test is ELF4 (Homo sapiens, UniProt Q99607 1-663). The note with it: protein: recombinant; tags: N-terminal GST; dsDNA, one strand shown. An outline of the steps: as §1
The next test deals with T9, ELK4 (Homo sapiens, UniProt P28324-2 1-405).
T9 sequence: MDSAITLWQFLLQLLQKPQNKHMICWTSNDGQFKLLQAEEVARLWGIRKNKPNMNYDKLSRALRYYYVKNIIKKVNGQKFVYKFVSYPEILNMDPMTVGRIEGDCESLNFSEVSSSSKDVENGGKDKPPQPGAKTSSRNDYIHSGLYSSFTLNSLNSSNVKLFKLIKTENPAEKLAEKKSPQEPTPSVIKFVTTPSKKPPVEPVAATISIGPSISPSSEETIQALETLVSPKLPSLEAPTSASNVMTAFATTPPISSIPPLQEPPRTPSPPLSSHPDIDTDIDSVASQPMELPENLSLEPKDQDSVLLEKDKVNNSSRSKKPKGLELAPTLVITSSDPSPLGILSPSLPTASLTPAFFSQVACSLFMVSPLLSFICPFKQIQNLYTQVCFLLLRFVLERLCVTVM
The settings on record: protein: recombinant; tags: N-terminal GST; dsDNA, one strand shown. An outline of the steps: as §1

Another test concerns the target T10, ETV2 (Homo sapiens, UniProt O00321 1-342).
T10 sequence: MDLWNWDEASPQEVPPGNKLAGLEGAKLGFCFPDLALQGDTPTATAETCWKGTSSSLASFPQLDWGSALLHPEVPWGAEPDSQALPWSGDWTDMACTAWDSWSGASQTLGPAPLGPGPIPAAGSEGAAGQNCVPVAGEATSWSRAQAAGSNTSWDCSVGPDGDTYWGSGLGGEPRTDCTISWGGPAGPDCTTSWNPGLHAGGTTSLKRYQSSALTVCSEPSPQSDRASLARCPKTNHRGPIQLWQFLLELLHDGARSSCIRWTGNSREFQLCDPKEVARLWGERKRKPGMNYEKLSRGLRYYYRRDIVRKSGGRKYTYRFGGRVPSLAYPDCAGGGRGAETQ
The settings on record: protein: recombinant; tags: N-terminal GST; dsDNA, one strand shown. The procedure, abridged: as §1

Another test deals with T11, ELF3 (Homo sapiens, UniProt P78545 1-371).
T11 sequence: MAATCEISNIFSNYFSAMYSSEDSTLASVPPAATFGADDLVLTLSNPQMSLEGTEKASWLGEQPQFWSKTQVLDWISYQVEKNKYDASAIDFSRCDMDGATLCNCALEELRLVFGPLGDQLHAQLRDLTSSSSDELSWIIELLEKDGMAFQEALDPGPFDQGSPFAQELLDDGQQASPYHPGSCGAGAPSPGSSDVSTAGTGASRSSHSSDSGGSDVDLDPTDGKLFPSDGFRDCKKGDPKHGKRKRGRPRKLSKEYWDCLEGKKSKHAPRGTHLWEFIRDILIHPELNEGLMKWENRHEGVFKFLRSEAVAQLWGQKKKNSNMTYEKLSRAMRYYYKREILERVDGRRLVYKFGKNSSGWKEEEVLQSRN
The settings on record: protein: recombinant; tags: N-terminal GST; dsDNA, one strand shown. An outline of the steps:
as §1

In a further test the target is CRX (Homo sapiens, UniProt O43186 1-299). The note with it: protein: recombinant; tags: N-terminal GST; dsDNA, one strand shown. An outline of the steps: as §1
The next test addresses ETV1 (Homo sapiens, UniProt P50549 1-477). The settings on record: protein: recombinant; tags: N-terminal GST; dsDNA, one strand shown. An outline of the steps: as §1

Chain of ELF4 (Q99607 whole entry): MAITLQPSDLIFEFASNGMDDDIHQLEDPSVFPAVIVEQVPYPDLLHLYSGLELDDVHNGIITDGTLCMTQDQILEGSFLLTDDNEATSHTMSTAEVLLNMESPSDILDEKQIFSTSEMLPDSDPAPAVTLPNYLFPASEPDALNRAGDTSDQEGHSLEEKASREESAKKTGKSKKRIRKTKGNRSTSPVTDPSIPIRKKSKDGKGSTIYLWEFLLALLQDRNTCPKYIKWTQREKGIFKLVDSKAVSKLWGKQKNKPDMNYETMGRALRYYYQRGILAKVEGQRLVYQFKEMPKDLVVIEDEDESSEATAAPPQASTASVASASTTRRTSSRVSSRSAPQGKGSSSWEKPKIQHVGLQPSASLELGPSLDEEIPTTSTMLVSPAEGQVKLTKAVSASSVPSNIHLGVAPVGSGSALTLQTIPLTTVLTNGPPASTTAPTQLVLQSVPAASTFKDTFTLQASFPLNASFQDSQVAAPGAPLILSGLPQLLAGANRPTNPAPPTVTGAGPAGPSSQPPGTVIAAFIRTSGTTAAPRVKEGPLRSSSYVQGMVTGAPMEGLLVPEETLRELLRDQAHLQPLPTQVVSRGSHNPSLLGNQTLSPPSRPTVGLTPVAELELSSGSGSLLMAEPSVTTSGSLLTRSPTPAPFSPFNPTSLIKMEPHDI
Chain of ETV1 (P50549 whole entry): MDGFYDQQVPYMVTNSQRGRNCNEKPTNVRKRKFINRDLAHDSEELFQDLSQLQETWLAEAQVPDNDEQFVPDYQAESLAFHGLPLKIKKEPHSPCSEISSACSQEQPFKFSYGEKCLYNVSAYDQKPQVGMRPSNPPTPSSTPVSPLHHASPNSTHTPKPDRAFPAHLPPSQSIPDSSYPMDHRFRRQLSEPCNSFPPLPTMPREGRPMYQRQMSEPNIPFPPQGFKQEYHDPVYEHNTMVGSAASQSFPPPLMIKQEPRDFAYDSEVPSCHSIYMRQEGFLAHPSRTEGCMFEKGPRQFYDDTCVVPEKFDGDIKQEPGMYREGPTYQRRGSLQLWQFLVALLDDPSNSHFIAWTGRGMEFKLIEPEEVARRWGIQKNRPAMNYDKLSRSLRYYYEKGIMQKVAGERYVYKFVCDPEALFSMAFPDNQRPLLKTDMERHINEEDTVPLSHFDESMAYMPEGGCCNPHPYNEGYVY
Chain of SPIB (Q01892 whole entry): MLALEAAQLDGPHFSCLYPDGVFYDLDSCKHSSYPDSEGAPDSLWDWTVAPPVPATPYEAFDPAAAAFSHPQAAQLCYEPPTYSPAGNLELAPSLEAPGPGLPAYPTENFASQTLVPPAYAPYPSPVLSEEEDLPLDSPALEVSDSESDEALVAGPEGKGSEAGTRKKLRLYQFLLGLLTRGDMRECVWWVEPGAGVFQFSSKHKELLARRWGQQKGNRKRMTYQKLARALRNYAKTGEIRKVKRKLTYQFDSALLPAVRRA
Chain of ETV5 (P41161 whole entry): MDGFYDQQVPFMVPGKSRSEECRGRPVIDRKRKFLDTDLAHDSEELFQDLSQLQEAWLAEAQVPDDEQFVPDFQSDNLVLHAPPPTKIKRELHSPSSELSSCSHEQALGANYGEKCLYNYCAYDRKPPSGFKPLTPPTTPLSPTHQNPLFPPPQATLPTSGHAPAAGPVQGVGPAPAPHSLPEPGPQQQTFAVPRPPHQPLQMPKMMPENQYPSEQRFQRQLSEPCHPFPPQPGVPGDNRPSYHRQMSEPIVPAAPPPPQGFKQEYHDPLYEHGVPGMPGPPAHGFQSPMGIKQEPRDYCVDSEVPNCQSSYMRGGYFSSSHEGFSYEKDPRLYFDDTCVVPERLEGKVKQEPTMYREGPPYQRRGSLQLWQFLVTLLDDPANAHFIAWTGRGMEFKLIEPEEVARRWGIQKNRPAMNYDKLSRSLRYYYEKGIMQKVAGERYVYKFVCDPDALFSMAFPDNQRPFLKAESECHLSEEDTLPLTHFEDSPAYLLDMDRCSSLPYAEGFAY
Chain of ELF1 (P32519 whole entry): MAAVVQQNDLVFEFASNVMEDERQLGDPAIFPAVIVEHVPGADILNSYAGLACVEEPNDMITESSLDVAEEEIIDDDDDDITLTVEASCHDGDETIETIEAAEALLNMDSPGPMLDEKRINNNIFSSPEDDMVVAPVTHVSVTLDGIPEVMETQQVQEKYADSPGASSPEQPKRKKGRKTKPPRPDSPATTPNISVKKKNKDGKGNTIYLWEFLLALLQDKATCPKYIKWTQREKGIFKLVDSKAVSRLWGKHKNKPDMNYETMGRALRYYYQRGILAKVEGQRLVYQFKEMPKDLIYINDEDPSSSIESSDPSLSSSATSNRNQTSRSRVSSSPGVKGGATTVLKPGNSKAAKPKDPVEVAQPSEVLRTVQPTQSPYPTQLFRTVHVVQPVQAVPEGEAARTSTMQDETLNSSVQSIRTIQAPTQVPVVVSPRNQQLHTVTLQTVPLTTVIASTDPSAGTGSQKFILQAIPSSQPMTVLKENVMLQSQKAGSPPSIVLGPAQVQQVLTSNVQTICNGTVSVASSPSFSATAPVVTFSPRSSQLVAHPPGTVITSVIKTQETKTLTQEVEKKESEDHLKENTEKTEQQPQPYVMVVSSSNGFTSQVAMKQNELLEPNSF
Chain of HSF1 (Q00613 whole entry): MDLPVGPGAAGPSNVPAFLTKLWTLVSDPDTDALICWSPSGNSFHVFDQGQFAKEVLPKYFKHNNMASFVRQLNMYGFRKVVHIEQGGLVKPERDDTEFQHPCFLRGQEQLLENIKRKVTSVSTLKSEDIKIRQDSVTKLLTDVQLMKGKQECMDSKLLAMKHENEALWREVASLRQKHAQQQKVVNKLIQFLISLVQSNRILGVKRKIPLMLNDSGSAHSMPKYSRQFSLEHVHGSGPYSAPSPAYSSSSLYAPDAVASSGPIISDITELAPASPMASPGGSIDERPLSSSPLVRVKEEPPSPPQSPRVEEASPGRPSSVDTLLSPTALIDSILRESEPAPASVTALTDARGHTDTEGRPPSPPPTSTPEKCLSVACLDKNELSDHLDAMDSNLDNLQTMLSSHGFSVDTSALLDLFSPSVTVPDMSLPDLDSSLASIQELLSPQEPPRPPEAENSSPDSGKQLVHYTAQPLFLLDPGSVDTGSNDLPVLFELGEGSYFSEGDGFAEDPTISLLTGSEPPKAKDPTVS
Chain of CRX (O43186 whole entry): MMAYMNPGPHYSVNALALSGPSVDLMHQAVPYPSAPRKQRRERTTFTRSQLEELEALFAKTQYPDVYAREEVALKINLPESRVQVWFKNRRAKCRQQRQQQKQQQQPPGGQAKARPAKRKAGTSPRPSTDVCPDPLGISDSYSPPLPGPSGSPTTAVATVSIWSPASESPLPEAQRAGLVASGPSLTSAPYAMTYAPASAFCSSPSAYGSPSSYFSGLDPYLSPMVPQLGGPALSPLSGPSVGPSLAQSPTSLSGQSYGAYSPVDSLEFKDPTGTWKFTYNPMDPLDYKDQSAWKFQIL

On to TTACCG, for which the binding signal with FLI1 was 1.16 fold enrichment (6-mer frequency, TF over GST control); with ELK1 it was 1.16 fold enrichment (6-mer frequency, TF over GST control); with GABPA, 1.12 fold enrichment (6-mer frequency, TF over GST control); with ERG, 1.2 fold enrichment (6-mer frequency, TF over GST control); with ELF1, 1.11 fold enrichment (6-mer frequency, TF over GST control); with EHF, 1.24 fold enrichment (6-mer frequency, TF over GST control). Also, the binding signal with SPI1 was 1.17 fold enrichment (6-mer frequency, TF over GST control); with SPIB it was 1.15 fold enrichment (6-mer frequency, TF over GST control); with ELK3, 1.18 fold enrichment (6-mer frequency, TF over GST control); with FEV it was 1.26 fold enrichment (6-mer frequency, TF over GST control); with ETV5, 1.23 fold enrichment (6-mer frequency, TF over GST control); in the test with HSF1, 1.25 fold enrichment (6-mer frequency, TF over GST control). Moreover, the binding signal with SPIC is 1.16 fold enrichment (6-mer frequency, TF over GST control); in the test with ELF4, 1.13 fold enrichment (6-mer frequency, TF over GST control); with ELK4, 1.16 fold enrichment (6-mer frequency, TF over GST control); with ETV2 it was 1.12 fold enrichment (6-mer frequency, TF over GST control); with ELF3, 1.2 fold enrichment (6-mer frequency, TF over GST control); in the test with CRX it was 1.74 fold enrichment (6-mer frequency, TF over GST control). For the same sequence, in the test with ETV1, the binding signal was 1.14 fold enrichment (6-mer frequency, TF over GST control).
